Shiga toxin inh: blocks Shiga toxin action in Vero cells; AID 2315; inhibition, % at 38.7 µM; 290,000 tested, 9.2% active; Vero cells, Shiga toxin protein synthesis inhibition reporter; in the data active = inhibition mostly above about 28%, no sharp cut-off; inactive = mostly below about 43%
NS1 function inh: inhibitors of influenza NS1 protein function; 270,000 tested, 0.4% active; Potency, µM (titrated, usually from 46.1 µM); AID 2326; calls by dose curve; note: actives are rising curves; nearly all actives have a fitted effect of over 50% in size
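Recovery from NS1-induced slow growth read by OD600 in budding yeast switched to galactose assay medium (pH 6.0, -URA) at 1:100 dilution. Compound 23 nl per well; the matching strain lacking NS1 serves as control.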
Pf growth 48h: inhibits P. falciparum growth in the first generation, 48 h | P. falciparum luciferase growth in erythrocytes, 48 h | Potency, µM (top dose mostly 28.7 µM), actives largely listed as inhibitors | 310,000 tested, 5.9% active | AID 504832
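Growth was read as firefly luciferase luminescence after a 48 h, 37 C, 5% CO2 exposure of compounds to reporter-bearing P. falciparum cultures (0.1% parasitemia, 2% hematocrit final) in Albumax-supplemented RPMI 1640.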
Sm TGR inh: inhibitors of Schistosoma mansoni thioredoxin glutathione reductase. AID 485364. purified TGR, DTNB reduction, TNB absorbance 405 nm. Potency, µM (doses to about 114 µM), most hits filed as inhibitors. 360,000 tested, 3% active. Q962Y6; note: nearly all actives have a fitted effect of over 60% in size
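Kinetic colorimetric format: TGR-catalysed, NADPH-driven DTNB reduction monitored via TNB absorbance. Enzyme dispensed at 20 nM; compound exposure 15 min at room temperature before reaction start.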
Pf growth 96h: inhibits malaria parasite growth, 96 h. P. falciparum luciferase reporter growth, 96 h. Potency, µM (series often up to 28.7 µM), usual class: inhibitors. 320,000 tested, 6.9% active. AID 504834
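Cell-based qHTS: luciferase-tagged P. falciparum in erythrocytes (2% hematocrit, 0.05% parasitemia final) incubated with compounds for 96 hours, 37 C, 5% CO2; luciferase detection reagent then added and luminescence measured.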
Cycloheximide cs: affects cycloheximide protein synthesis inhibition readout, counter-screen | cell reporter, cycloheximide protein synthesis inhibition counterscreen | max response, % | 300,000 tested, 12% active | AID 2314; in the data active = max response mostly above about 13%, no sharp cut-off; inactive = mostly below about 14%; note: read at 38.3 µM for the half of the compounds with a filed dose
Numbers stand for hits; – = inactive; ? = inconclusive; · = not tested or not shown; ! = repeats disagree. Sampled rows, rich in hits. Any-hit rate of the full collection: about 21%. Unless noted, calls come from the whole dose curve; as a rule, active = well fitted curve in the direction sought with a large enough effect; inconclusive = small, poorly fitted or top-dose-only effect, or another doubt; inactive = no such curve, though single readings can be large; an effect the other way counts as inactive or inconclusive.

SMILES	Shiga toxin inh	NS1 function inh	Pf growth 48h	Sm TGR inh	Pf growth 96h	Cycloheximide cs
COc1ccc(-c2cc(C(=O)c3c(N)n(C)c(=O)n(C)c3=O)c3ccccc3n2)cc1OC	–	–	–	–	–	25
CCOC(=O)c1cc(S(=O)(=O)NCc2ccc(Cl)cc2)[nH]n1	·	·	·	–	·	·
CCN(C1CCCCC1)S(=O)(=O)c1ccc(OC)c(C)c1	–	–	–	–	–	–
CCOC(=O)C1CN(S(=O)(=O)c2ccc(C)cc2)C1	–	–	–	–	–	–
Cc1ccc(-n2nc3c(=O)n(CC(=O)NCCc4ccc(Cl)cc4)nc(C)c3c2C)cc1	–	–	–	–	0.93µM	–
CCC(C)C1NC(=O)C(Cc2ccc(O)cc2)NC(=O)C(N)CSSCC(C(=O)N2CCCC2C(=O)NC(CC(C)C)C(=O)NCC(N)=O)NC(=O)C(CC(N)=O)NC(=O)C(CCC(N)=O)NC1=O (stereo unspecified)	–	·	–	·	?	–
COCCCNC(=O)c1cc2c(=O)n3cc(C)ccc3nc2nc1NCC1CCCO1 (stereo unspecified)	–	–	–	–	–	–
Cc1ccc(C)c(NC(=O)CCCN2C(=O)COc3ccc(C)cc32)c1	·	·	·	–	·	·
COc1ccc(NS(=O)(=O)c2cccc(C(=O)NNC(=O)c3ccc(Br)o3)c2)cc1	·	·	–	–	–	·
Cc1ccc(-c2nc(N3CCOCC3)sc2C(=O)N2CCCCC2)cc1	–	–	–	–	–	–
COc1ccc(CNCC(O)(c2ccc(Cl)cc2)c2ccc(Cl)cc2)cc1OC	–	–	2.1µM	–	1.5µM	–
Cc1ccc(NC2=C([N+](=O)[O-])CS(=O)(=O)C2)cc1	–	–	·	–	–	–
COc1ccc(N2C(=O)C3C4C=CC(C5CC45)C3C2=O)c([N+](=O)[O-])c1 (stereo unspecified)	–	–	–	–	–	–
Cc1cc(O)c(C(C)C)cc1N=Cc1ccccc1O	–	–	?	4µM	?	–
COc1ccc(C(=O)CSc2nnc(-c3ccco3)n2C)cc1	–	–	–	?	·	–
CCn1cc(C(=O)Nc2ccc(F)c(F)c2)cn1	60.0	–	–	–	–	10.7
COc1ccc(-c2nn(-c3ccccc3)cc2C(=O)N2CCN(S(=O)(=O)c3cccc(F)c3)CC2)cc1	·	·	10.4µM	–	?	·
CC(=O)N(C)c1ccc(NC(=O)Nc2ccc(C)c(C)c2)cc1	–	–	–	–	?	12
CCN(Cc1nc2cc(Cl)ccc2c(=O)[nH]1)C(=O)c1ccc(C)c(NC(=O)c2ccco2)c1	·	·	9.3µM	?	8.3µM	·
O=C(N/N=C/c1nn(-c2ccccc2)cc1-c1ccc(Cl)cc1)c1ccncc1	–	–	2.1µM	–	?	–
CCN(C/C=C/C#CC(C)(C)C)Cc1cccc(OCc2cc(-c3ccsc3)cs2)c1	30.0	·	·	·	·	–
CCOC(=O)c1c(-c2ccc(C)cc2)csc1NC(=O)c1cc(=O)c2cc(C)cc(C)c2o1	·	·	·	–	·	·
CC(C)N=c1cc2n(-c3ccc(Cl)cc3)c3ccccc3nc-2cc1Nc1ccc(Cl)cc1	·	·	2.87µM	·	?	·
Cc1ccc(-c2nn(-c3ccccc3)cc2C(=O)N2CCOCC2)cc1	–	–	–	–	2.33µM	–
O=C(CSc1ccc2nnc(CCNC(=O)c3ccccc3)n2n1)NCc1ccccc1	–	–	–	–	?	–
SMILES	Shiga toxin inh	NS1 function inh	Pf growth 48h	Sm TGR inh	Pf growth 96h	Cycloheximide cs
COc1cccc(OCc2cc(C(=O)N3CCN(c4ccccc4O)CC3)no2)c1	107	–	–	–	?	50
O=C(CSc1nnc(Cc2ccccc2)o1)c1ccccc1	–	–	–	–	?	32
Cn1nc(-c2ccc3c(c2)OCCO3)c2ccccc2c1=O	–	·	–	–	–	–
O=S(=O)(c1ccc2nc(-c3ccccc3)[nH]c2c1)N1CCN(c2ccc(Cl)cc2)CC1	–	–	12µM	–	?	–
CCOn1c(=O)c(-c2ccccc2)[n+]([O-])c2ccccc21	–	–	·	–	–	–
Nc1nc2ccccc2n1C(=O)CCc1ccccc1	95	–	–	–	·	46
CC(=O)CC(C)(C)NC(C)=S	–	–	–	–	–	–
CC(C)(C)NC(=O)C(c1ccc(F)cc1)N(Cc1ccco1)C(=O)CCC(=O)Nc1nccs1 (stereo unspecified)	–	–	?	–	–	–
NC(N)=NCCCC(NC(=O)c1ccccc1)C(=O)Nc1ccc2ccccc2c1 (stereo unspecified)	·	·	?	–	10.4µM	·
CCN1C(=O)c2cccc3c(NC(=O)c4ccccc4)ccc1c23	–	–	?	–	?	–
CCCC(=O)C1C(=O)CC(CC(C)SCC)CC1=O (stereo unspecified)	–	–	·	–	–	–
NC(=O)C1CCN(C(=O)c2ccc(OCC(=O)Nc3cccc(C(F)(F)F)c3)cc2)CC1	·	·	–	–	–	·
Cc1cc(C)c(S(=O)(=O)NCC(c2ccco2)S(=O)(=O)c2ccccc2)c(C)c1 (stereo unspecified)	·	·	·	17.8µM	·	·
Nc1nc(N)c(N=Nc2ccc(C(=O)O)c(O)c2)c(N)n1	·	–	·	·	·	·
O=C(Cn1nnc(-c2cccs2)n1)N1CCOCC1	–	·	–	–	9.28µM	–
CCNC(=O)NC(=O)C(C)Oc1ccc(Br)cc1Br (stereo unspecified)	97.9	·	–	–	?	63.5
Cc1ccc(Nc2nnc(SCC(=O)NCCN3C(=O)CSC3=O)s2)cc1	–	–	–	–	–	13
CC(/C=N/NC(=O)c1cc(-c2cccnc2)nc2c1c(C)nn2-c1ccccc1)=C\c1ccccc1	–	–	?	–	2.94µM	–
O=C(O)c1csc(-c2cccc(Cl)c2)n1	–	–	–	–	–	9.7
O=C(/C=C\c1ccco1)Nc1ccc(N2CCN(C(=O)c3ccccc3)CC2)cc1	–	–	?	–	5.9µM	–
CCCC(C)(C)C(=O)Nc1ccc(Cl)cc1	–	·	·	·	·	–
CCn1nc(C)c(CNC(=O)C2CCC(=O)N(CCc3ccc(Cl)cc3)C2)c1C (stereo unspecified)	–	–	–	–	9.28µM	–
COc1ccccc1CCC(=O)Nc1ccc(S(=O)(=O)Nc2nccs2)cc1	·	·	–	–	–	·
COc1ccc(C2C(C(=O)NC(C)C)c3ccccc3C(=O)N2C)cc1OC (stereo unspecified)	–	–	–	–	1µM	–
C/C(=N/NC(=O)C1CCCC1)c1ccc(NC(=O)C(F)(F)F)cc1	–	–	–	–	?	19
SMILES	Shiga toxin inh	NS1 function inh	Pf growth 48h	Sm TGR inh	Pf growth 96h	Cycloheximide cs
NS(=O)(=O)c1ccc(NC(=O)COC(=O)/C(=C/c2cccs2)c2cccs2)cc1	–	–	–	–	–	–
O=C(NCc1ccc(F)cc1)c1cnc(N2CCOCC2)c2ccccc12	·	·	·	–	·	·
O=C(CN1C(=O)CSc2ccccc21)N/N=C/c1ccco1	–	?	–	?	–	–
O=C(Nc1cccc(Cl)c1)Nc1cccc(C(=O)O)c1	76	–	–	–	–	35
N#CC1=C2SCN(C3CCCCC3)CN2C(=O)CC1c1ccc(Cl)cc1 (stereo unspecified)	·	·	·	7.9µM	·	·
O=C1c2ccccc2CN1CCSC(=S)N1CCSCC1	157	·	–	–	–	48
Cc1cc(=O)n2[nH]c(C)c(-c3ccc(Cl)cc3)c2n1	–	–	?	–	–	–
CCCCOC(=O)Nc1cc(OC)c(Cl)cc1OC	–	–	?	–	–	–
Cc1noc(COc2ccc(OCc3nc(C)no3)cc2)n1	–	–	–	–	–	–
Cc1cccc(N2C(=O)NC(=O)/C(=C\c3cnc(-c4ccccc4)nc3)C2=O)c1	–	–	–	5µM	?	14
Cc1ccc(-c2cc([C@H]3[C@H]4C=CC[C@@H](C)[C@@H]4C(=O)N3Cc3ccccc3)ccc2F)cc1	–	–	10.4µM	–	?	–
O=c1c2cccnc2n(Cc2ccc(Cl)cc2)c(=O)n1Cc1ccc(F)cc1	·	·	·	–	·	·

Screens deposited in PubChem by National Center for Advancing Translational Sciences (NCATS).
